Data: PubChem BioAssay (NCI)
Compounds without any hit were thinned out: in the full panel of roughly 79,000, 15% have a hit. Values without a mark were called inactive. Calls of active or inactive are those of the source. Cut-off read from the data, not from the text of the source: active = growth inhibition above about 70%; inactive = the rest.

assay: NCI Yeast Anticancer Drug Screen. Data for the bub3 strain (AID 167); details: S. cerevisiae bub3 mutant strain, at 50.0 µM, hits give high values
Method in brief: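 Part of a panel of yeast mutants defective in DNA damage repair or cell cycle regulation. Each strain is grown with compound, and inhibition is calculated relative to solvent-treated cultures.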

SMILES	growth inhibition
CC1CCC(O)C(C(O)CC2CC(=O)NC(=O)C2)C1 (stereo not given)	4%
O=C(O)C(Cc1cccs1)C(=O)OCCc1ccccc1 (stereo not given)	-13.7%
CC(C(=O)c1ccc(Cl)cc1)/C(=N/NC(=O)NN)C(=O)Nc1cccc(C(F)(F)F)c1 (stereo not given)	18.6%
O=C1NCCN(CCc2ccccc2)C1c1ccccc1 (stereo not given)	15%
Cc1cc(=O)n(NC(N)=O)c(C)c1C(=O)O	-1.3%
CS(=O)(=O)OCC1COCC1COS(C)(=O)=O (stereo not given)	-14.1%
CCOC(=O)CN(c1c(C)cc(C)c(N(CC(=O)OCC)S(=O)(=O)c2ccccc2)c1C)S(=O)(=O)c1ccccc1	4.5%
COc1cc(/C=C/C(=O)OCC23CC[C@@]4(C(=O)O)CCC(C)[C@H](C)C4C2=CCC2[C@@]4(C)CC[C@H](O)C(C)(C)C4CC[C@]23C)ccc1O (stereo not given in full)	-1.6%
N#CC(C#N)=C(N)/C(C#N)=C/c1ccc2[nH]ccc2c1	-26.6%
CC(=C/c1ccccc1)/C=C1/SC(=S)N(C=C2C(=O)NC(=O)NC2=O)C1=O	50.5%
O=c1c2c([nH]n1-c1ccccc1)-c1ccccc1CS2	40.6%
CCCCOC(=O)C1CC2CC1C1OC21 (stereo not given)	-51.9%
CC(C)OC1CC1	11.7%
COc1ccc(CC[N+]2=Cc3cc(OC)c(OC)cc3CC2)cc1OC	2.7%
Cc1ccc(NC(=O)CN2CCCCC2)cc1	-0.9%
c1ccc([Si]2(c3ccccc3)[Si](c3ccccc3)(c3ccccc3)[Si](c3ccccc3)(c3ccccc3)[Si]2(c2ccccc2)c2ccccc2)cc1	-0.45%
CC(C)CC(N)C(=O)OCN1C(=O)C2C3C=CC(C2C1=O)C1C2C(=O)N(COC(=O)C(N)CC(C)C)C(=O)C2C31 (stereo not given)	-0.05%
O=c1ccc2ccc(O)c(O)c2o1	30.7%
CCOC(=O)NC(CI)(c1ccccc1)c1ccccc1	-0.25%
CCC/C=C(/CC)COC(C)=O	-5.35%

SMILES	growth inhibition
[O]=[W](=[O])([OH])[OH]	-11.6%
N#CC(C#N)=C/C=C/C=C/c1c(Cl)cccc1Cl	-6.8%
CC1(C)OCC(C2OC3OC(C)(C)OC3C2O)O1 (stereo not given)	11.7%
CN(C)CCOC(=O)C(C)(C)Sc1ccc(Cl)cc1	0.4%
O=C1OC(c2ccc(Cl)cc2)=N/C1=C\c1c(Cl)cccc1Cl	5.9%
COc1ccc(-c2cc(=O)c3c(OC)cccc3o2)c(OC)c1OC	-11.2%
Nc1ccc(C(=O)c2ccccc2)cc1Cl	36.2%
C=C1C(=O)[C@@]23CC[C@@H]4[C@@]5(C)CCC[C@@]4(OC5=O)[C@@]2(C)CC[C@@H]1C3	93.3% (active)
CCOc1cc2c(cc1C/C=C/c1ccc(OC)cc1)OCO2	41.8%
N[C@H](C(=O)O)[C@H]1ON=C(Cl)[C@@H]1O	11.3%
N#CCCN(C1=NN(C(=O)CC(=O)Nc2ccccc2)C(c2ccccc2)C1)c1ccccc1Cl (stereo not given)	-1.15%
CC1=Nc2c(ccc3c2C(=O)c2ccccc2C3=O)NC(c2ccncc2)C1 (stereo not given)	0.35%
CC1(C2(C)SCCS2)SCCS1	-8.55%
CCOC(=O)Cc1n[nH]c(=O)c2ccccc12	-21.8%
NC(=O)C1CC(I)C2CC1C(=O)O2 (stereo not given)	0.35%
Cc1cc[n+](CCc2c[nH]c3ccccc23)cc1C	-1.65%
Cc1cccc(C(=O)NCCN(C)C)c1[N+](=O)[O-]	-16.4%
CN1c2ccccc2C(=O)NC12CCN(CCCC(=O)c1ccc(F)cc1)CC2	21.9%
CCOC(=O)c1nc2ccc(C(F)(F)F)cc2nc1NCc1ccc(F)cc1	12.9%
NC(=O)NC(=O)CC1NC(=O)NC1=O (stereo not given)	-4.1%

assay: NCI Yeast Anticancer Drug Screen. Data for the mlh1 rad18 strain (AID 175); details: S. cerevisiae mlh1 rad18 strain growth inhibition; at 50.0 µM; hits give high values
Method in brief: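 Growth inhibition of the yeast strain was measured after compound exposure and expressed relative to vehicle-treated controls. The strain carries defined defects in DNA damage repair.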

SMILES	growth inhibition
CC1CCC(O)C(C(O)CC2CC(=O)NC(=O)C2)C1 (stereo not given)	3.45%
O=C(O)C(Cc1cccs1)C(=O)OCCc1ccccc1 (stereo not given)	21.7%
CC(C(=O)c1ccc(Cl)cc1)/C(=N/NC(=O)NN)C(=O)Nc1cccc(C(F)(F)F)c1 (stereo not given)	-6.95%
O=C1NCCN(CCc2ccccc2)C1c1ccccc1 (stereo not given)	-6.05%
Cc1cc(=O)n(NC(N)=O)c(C)c1C(=O)O	-5.45%
CS(=O)(=O)OCC1COCC1COS(C)(=O)=O (stereo not given)	16.6%
CCOC(=O)CN(c1c(C)cc(C)c(N(CC(=O)OCC)S(=O)(=O)c2ccccc2)c1C)S(=O)(=O)c1ccccc1	19.9%
COc1cc(/C=C/C(=O)OCC23CC[C@@]4(C(=O)O)CCC(C)[C@H](C)C4C2=CCC2[C@@]4(C)CC[C@H](O)C(C)(C)C4CC[C@]23C)ccc1O (stereo not given in full)	6.9%
N#CC(C#N)=C(N)/C(C#N)=C/c1ccc2[nH]ccc2c1	-24.1%
CC(=C/c1ccccc1)/C=C1/SC(=S)N(C=C2C(=O)NC(=O)NC2=O)C1=O	43.2%
O=c1c2c([nH]n1-c1ccccc1)-c1ccccc1CS2	28.9%
CCCCOC(=O)C1CC2CC1C1OC21 (stereo not given)	-33.5%
CC(C)OC1CC1	-21%
COc1ccc(CC[N+]2=Cc3cc(OC)c(OC)cc3CC2)cc1OC	15.5%
Cc1ccc(NC(=O)CN2CCCCC2)cc1	-21.9%
c1ccc([Si]2(c3ccccc3)[Si](c3ccccc3)(c3ccccc3)[Si](c3ccccc3)(c3ccccc3)[Si]2(c2ccccc2)c2ccccc2)cc1	3.75%
CC(C)CC(N)C(=O)OCN1C(=O)C2C3C=CC(C2C1=O)C1C2C(=O)N(COC(=O)C(N)CC(C)C)C(=O)C2C31 (stereo not given)	9.7%
O=c1ccc2ccc(O)c(O)c2o1	1.5%
CCOC(=O)NC(CI)(c1ccccc1)c1ccccc1	14.6%
CCC/C=C(/CC)COC(C)=O	-3.85%

SMILES	growth inhibition
[O]=[W](=[O])([OH])[OH]	-17.5%
N#CC(C#N)=C/C=C/C=C/c1c(Cl)cccc1Cl	-14.4%
CC1(C)OCC(C2OC3OC(C)(C)OC3C2O)O1 (stereo not given)	7.9%
CN(C)CCOC(=O)C(C)(C)Sc1ccc(Cl)cc1	25.5%
O=C1OC(c2ccc(Cl)cc2)=N/C1=C\c1c(Cl)cccc1Cl	-13.7%
COc1ccc(-c2cc(=O)c3c(OC)cccc3o2)c(OC)c1OC	9.8%
Nc1ccc(C(=O)c2ccccc2)cc1Cl	36.1%
C=C1C(=O)[C@@]23CC[C@@H]4[C@@]5(C)CCC[C@@]4(OC5=O)[C@@]2(C)CC[C@@H]1C3	92.3% (active)
CCOc1cc2c(cc1C/C=C/c1ccc(OC)cc1)OCO2	5.05%
N[C@H](C(=O)O)[C@H]1ON=C(Cl)[C@@H]1O	-2.15%
N#CCCN(C1=NN(C(=O)CC(=O)Nc2ccccc2)C(c2ccccc2)C1)c1ccccc1Cl (stereo not given)	-9.2%
CC1=Nc2c(ccc3c2C(=O)c2ccccc2C3=O)NC(c2ccncc2)C1 (stereo not given)	12.4%
CC1(C2(C)SCCS2)SCCS1	10.5%
CCOC(=O)Cc1n[nH]c(=O)c2ccccc12	-6.95%
NC(=O)C1CC(I)C2CC1C(=O)O2 (stereo not given)	-6.5%
Cc1cc[n+](CCc2c[nH]c3ccccc23)cc1C	10.8%
Cc1cccc(C(=O)NCCN(C)C)c1[N+](=O)[O-]	3.35%
CN1c2ccccc2C(=O)NC12CCN(CCCC(=O)c1ccc(F)cc1)CC2	7%
CCOC(=O)c1nc2ccc(C(F)(F)F)cc2nc1NCc1ccc(F)cc1	-48.2%
NC(=O)NC(=O)CC1NC(=O)NC1=O (stereo not given)	-16.4%
